Results as given in PubChem BioAssay (NCATS).
Records with an inconclusive call do not appear. Active and inactive are the calls of the source. Unless noted, calls follow the shape of the dose curve; as a rule, active = well fitted curve in the direction sought with a large enough effect; inconclusive = small, poorly fitted or top-dose-only effect, or another doubt; inactive = no such curve, though single readings can be large; an effect the other way counts as inactive or inconclusive.

Experiments:
[1] = target: Glutathione peroxidase 1 (Homo sapiens) (UniProt P07203); experiment: Primary qHTS Assay for Inhibitors of Recombinant Selenoprotein Glutathione Peroxidase 1 (GPX1) (AID 1845191); also: nearly all actives have a fitted effect of over 65% in size
Glutathione peroxidase 1 (Homo sapiens), sequence (P07203 whole entry, looked up): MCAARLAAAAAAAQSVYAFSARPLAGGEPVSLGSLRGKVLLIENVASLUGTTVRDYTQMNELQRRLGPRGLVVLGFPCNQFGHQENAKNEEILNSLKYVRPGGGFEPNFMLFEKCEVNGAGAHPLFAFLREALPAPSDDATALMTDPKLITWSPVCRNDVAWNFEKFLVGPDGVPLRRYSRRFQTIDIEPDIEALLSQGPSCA
Outline: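 NADPH consumption tracked by fluorescence at 340/450 nm between t=0 and t=15 min, room temperature. Final mix: 10 nM GPX1, 100 nM glutathione reductase, 1 mM GSH, 0.5 mM NADPH, 0.5 mM cumene hydroperoxide, 0.01% BSA; 30 min compound–enzyme preincubation.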

[2] = target: Phospholipid hydroperoxide glutathione peroxidase GPX4 (Homo sapiens) (UniProt P36969); experiment: Primary qHTS Assay for Inhibitors of Recombinant Selenoprotein Glutathione Peroxidase 4 (GPX4) (AID 1845192); also: nearly all actives have a fitted effect of over 65% in size; also: potency is read from the fitted curve at half-maximal effect; as to activity change, negative = inhibition: % is scaled to controls: 0 for no effect and ±100 for the full control effect
Phospholipid hydroperoxide glutathione peroxidase GPX4 (Homo sapiens), sequence (P36969 whole entry, looked up): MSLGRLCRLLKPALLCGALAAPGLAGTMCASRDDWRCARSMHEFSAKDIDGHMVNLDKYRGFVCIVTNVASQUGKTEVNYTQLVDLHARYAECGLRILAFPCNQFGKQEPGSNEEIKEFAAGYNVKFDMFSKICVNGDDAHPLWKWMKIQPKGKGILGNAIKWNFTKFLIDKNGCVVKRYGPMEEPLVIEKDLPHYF
Outline: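 NADPH consumption followed by fluorescence at 340/450 nm, t=0 and after 15 min at room temperature. Reaction started with cumene hydroperoxide (0.5 mM final) after 30 min compound–GPX4 preincubation; final 200 nM GPX4, 100 nM GR, 1 mM GSH, 0.5 mM NADPH.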

[3] = tested on: Nanoluciferase (engineered Oplophorus gracilirostris luciferase); experiment: Primary Nanoluciferase (NLuc) qHTS assay for identification of artifact compounds. (AID 1845222);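 also: NLuc secreted into diluted conditioned medium of S16 cells; 0% = DMSO and -100% = no enzyme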
Outline: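 NLuc from S16 cell medium (1:55) plus test compounds, 15 min, room temperature. Luminescence after Nano-Glo (1:100) addition, 5 min.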

[4] = Primary redox qHTS assay for identification of artifact compounds. (AID 1845223);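 also: 0% = DMSO and 100% = reference compound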
Outline: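 Redox-cycling detection via DTT (250 uM final) oxidation coupled to Amplex Red (25 uM)/HRP (250 mU/mL) in HBSS. 15 min preincubation plus 30 min after DTT, room temperature. Ex/Em 525/598 nm; 4-parameter Hill fit against DMSO and 10 uM DA3003.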

[5] = target: Cytochrome P450 3A4 (Homo sapiens) (UniProt P08684); experiment: qHTS for inhibitors of CYP3A4 against the NCATS DSHEA and TCM libraries (AID 1919971);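 also: % is scaled to controls: 0 for no effect and ±100 for the full control effect; inhibition lowers luminescence from luciferin made by CYP3A4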
Cytochrome P450 3A4 (Homo sapiens), sequence (P08684 whole entry, looked up, canonical isoform): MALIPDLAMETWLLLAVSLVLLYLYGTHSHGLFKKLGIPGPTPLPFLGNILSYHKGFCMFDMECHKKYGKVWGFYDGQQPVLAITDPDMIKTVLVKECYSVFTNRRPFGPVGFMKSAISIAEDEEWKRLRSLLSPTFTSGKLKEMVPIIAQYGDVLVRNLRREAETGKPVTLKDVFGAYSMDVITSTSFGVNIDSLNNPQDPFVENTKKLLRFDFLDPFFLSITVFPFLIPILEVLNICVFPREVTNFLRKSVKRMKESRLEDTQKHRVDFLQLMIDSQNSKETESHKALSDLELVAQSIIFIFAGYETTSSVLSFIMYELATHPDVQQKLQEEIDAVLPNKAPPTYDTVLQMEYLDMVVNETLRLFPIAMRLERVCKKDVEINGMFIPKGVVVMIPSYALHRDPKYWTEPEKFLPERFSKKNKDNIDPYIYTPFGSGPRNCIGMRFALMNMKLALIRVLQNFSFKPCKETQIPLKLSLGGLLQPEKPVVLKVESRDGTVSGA
Outline: (§1)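 Concentration-response screening with isoform-matched pro-luciferin substrates. The CYP reaction was initiated by NADPH regenerating solution and ran 30-45 min in darkness at room temperature.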

[6] = target: Cytochrome P450 2D6 (Homo sapiens) (UniProt P10635); experiment: qHTS for inhibitors of CYP2D6 against the NCATS DSHEA and TCM libraries (AID 1919972); also: % is scaled to controls: 0 for no effect and ±100 for the full control effect
Cytochrome P450 2D6 (Homo sapiens), sequence (P10635 whole entry, looked up): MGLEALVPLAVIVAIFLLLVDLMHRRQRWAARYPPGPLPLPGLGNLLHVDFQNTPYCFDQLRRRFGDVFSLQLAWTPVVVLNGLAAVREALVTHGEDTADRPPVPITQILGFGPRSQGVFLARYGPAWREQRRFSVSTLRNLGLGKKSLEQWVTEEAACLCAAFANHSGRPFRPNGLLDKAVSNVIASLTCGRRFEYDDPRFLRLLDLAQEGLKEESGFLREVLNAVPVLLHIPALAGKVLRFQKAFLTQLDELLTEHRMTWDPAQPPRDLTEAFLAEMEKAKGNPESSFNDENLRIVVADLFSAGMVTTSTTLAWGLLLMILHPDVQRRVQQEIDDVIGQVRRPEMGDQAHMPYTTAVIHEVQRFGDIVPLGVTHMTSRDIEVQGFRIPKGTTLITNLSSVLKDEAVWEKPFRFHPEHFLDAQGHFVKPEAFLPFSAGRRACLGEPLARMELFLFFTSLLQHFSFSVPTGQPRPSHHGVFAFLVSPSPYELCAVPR
Outline: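 CYP2D6 enzyme with pro-luciferin substrate in manufacturer buffer (typically 100 mM KPO4), preincubated 15 min RT with substances (most at 19.5 nM upward); NADPH regeneration system (1x) started 30–45 min RT reaction; P450-Glo luminescence read after 30 min; quinidine as intraplate control.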

[7] = target: Cytochrome P450 2C9 (Homo sapiens) (UniProt P11712); experiment: qHTS for inhibitors of CYP2C9 against the NCATS DSHEA and TCM libraries (AID 1919973); also: potency is read from the fitted curve at half-maximal effect
Cytochrome P450 2C9 (Homo sapiens), sequence (P11712 whole entry, looked up): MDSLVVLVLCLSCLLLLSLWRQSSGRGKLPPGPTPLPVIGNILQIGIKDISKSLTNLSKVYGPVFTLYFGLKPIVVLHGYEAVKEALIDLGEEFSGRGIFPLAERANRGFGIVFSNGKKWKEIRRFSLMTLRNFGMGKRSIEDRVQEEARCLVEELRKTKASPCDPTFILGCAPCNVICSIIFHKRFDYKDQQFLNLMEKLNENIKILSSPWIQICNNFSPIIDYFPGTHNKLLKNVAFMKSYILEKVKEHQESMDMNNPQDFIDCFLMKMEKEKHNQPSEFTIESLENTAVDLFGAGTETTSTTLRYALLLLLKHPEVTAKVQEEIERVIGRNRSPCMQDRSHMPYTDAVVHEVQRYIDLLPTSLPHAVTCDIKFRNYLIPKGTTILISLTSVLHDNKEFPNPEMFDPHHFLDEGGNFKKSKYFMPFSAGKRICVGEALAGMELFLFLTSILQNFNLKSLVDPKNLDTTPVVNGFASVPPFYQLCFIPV
Outline: as §1

[8] = target: Cytochrome P450 2C19 (Homo sapiens) (UniProt P33261); experiment: qHTS for inhibitors of CYP2C19 against the NCATS DSHEA and TCM libraries (AID 1919974);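 also: luminescence from luciferin released by CYP2C19 oxidation of a pro-luciferin substrate; % is scaled to controls: 0 for no effect and ±100 for the full control effect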
Cytochrome P450 2C19 (Homo sapiens), sequence (P33261 whole entry, looked up): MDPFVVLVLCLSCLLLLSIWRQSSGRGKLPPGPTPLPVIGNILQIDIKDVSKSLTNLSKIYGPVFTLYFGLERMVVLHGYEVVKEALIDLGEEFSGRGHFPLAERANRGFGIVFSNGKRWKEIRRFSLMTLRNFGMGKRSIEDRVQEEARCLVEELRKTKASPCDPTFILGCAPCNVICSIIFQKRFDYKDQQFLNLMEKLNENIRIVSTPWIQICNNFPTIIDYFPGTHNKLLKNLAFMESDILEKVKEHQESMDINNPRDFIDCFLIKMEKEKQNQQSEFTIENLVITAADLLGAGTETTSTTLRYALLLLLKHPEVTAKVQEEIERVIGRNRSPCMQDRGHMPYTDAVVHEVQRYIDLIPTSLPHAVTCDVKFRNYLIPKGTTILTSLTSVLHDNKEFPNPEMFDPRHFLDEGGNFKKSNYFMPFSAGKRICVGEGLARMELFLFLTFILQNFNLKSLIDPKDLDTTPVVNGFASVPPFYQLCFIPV
Outline: as §1

[9] = KB-3-1 P-gp reporter qHTS against the NCATS DSHEA and TCM libraries (AID 1919975); also: 0% is about no effect
Outline: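 72 h exposure of KB-3-1 cells (DMEM, 10% FBS) to DSHEA/TCM samples, concentration-response; cell viability measured as CellTiter-Glo luminescence after 30 min at room temperature.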

[10] = target: Cytochrome P450 1A2 (Homo sapiens) (UniProt P05177); experiment: qHTS for inhibitors of CYPIA2 against the NCATS DSHEA and TCM libraries (AID 1919976);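 also: light from luciferin formed by CYP1A2 from a pro-luciferin substrate; % is scaled to controls: 0 for no effect and ±100 for the full control effect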
Cytochrome P450 1A2 (Homo sapiens), sequence (P05177 whole entry, looked up): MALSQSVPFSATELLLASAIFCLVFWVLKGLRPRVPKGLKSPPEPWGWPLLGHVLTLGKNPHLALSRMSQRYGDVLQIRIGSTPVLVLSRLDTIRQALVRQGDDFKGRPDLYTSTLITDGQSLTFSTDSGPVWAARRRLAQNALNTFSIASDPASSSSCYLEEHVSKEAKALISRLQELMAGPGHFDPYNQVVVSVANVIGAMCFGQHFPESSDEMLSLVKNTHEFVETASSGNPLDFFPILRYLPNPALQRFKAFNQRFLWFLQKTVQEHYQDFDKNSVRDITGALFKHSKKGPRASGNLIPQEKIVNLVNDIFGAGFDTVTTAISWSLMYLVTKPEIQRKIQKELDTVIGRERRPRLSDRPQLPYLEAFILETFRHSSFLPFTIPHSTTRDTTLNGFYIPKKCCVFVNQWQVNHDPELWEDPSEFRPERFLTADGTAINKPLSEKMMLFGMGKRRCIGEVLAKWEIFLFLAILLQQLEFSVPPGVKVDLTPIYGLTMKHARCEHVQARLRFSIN
Outline: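 Enzyme and pro-luciferin substrate, or substrate alone as no-enzyme background, are pre-incubated with test samples for 15 min at room temperature. NADPH regeneration system (1x final) initiates a 30-45 min dark reaction; luciferase detection reagent follows before luminescence reading.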

[11] = qHTS Counterscreen for compound interference against the NCATS DSHEA and TCM libraries (AID 1919978); conditions: firefly luciferase detection reagent interference, luminescence; also: % of control where 0% means no effect
Outline: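 Read-out is luminescence after 30 min at RT with luciferin detection reagent. Before that, compounds (19.5 nM to 39.8 uM final) sat 15 min at RT with 1 uM D-luciferin or 100 mM potassium phosphate buffer. PTC124 served as intraplate control.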

[12] = Dual reporter qHTS for agonist of Pregnane X Receptor (hPXR) against the NCATS DSHEA and TCM libraries: Fluorescence readout (AID 1920058); also: 0% is about no effect
Outline: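 Cells were plated at 2000 per well and allowed to attach for 5 h. Test substances were pinned in and incubated roughly 24 h. CellTiter-Fluor was then added and fluorescence measured after 1 h.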

[13] = target: Nuclear receptor subfamily 1 group I member 2 (Homo sapiens) (UniProt O75469); experiment: Dual reporter qHTS for agonist of Pregnane X Receptor (hPXR) against the NCATS DSHEA and TCM libraries: Luminescence readout (AID 1920059); also: 0% is about no effect
Nuclear receptor subfamily 1 group I member 2 (Homo sapiens), sequence (O75469 whole entry, looked up): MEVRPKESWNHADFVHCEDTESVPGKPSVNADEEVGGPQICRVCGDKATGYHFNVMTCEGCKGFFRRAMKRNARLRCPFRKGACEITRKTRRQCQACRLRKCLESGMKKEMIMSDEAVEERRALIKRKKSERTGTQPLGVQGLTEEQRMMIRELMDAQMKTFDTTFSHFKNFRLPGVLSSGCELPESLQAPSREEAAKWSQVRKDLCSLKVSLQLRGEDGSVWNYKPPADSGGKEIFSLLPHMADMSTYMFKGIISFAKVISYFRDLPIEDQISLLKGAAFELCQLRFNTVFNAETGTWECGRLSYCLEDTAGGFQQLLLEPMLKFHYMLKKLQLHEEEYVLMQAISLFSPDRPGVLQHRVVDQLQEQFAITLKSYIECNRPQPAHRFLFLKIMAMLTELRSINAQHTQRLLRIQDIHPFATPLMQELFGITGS
Outline: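 Luminescent PXR reporter read (ONE-Glo) after a CellTiter-Fluor viability read, following 24 h, 37C treatment of HepG2 cells stably carrying hPXR-Luc.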

[14] = target: Nuclear receptor subfamily 1 group I member 2 (Homo sapiens) (UniProt O75469); experiment: Dual reporter qHTS for antagonist of Pregnane X Receptor (hPXR) against the NCATS DSHEA and TCM libraries: Luminescence Readout (AID 1920060);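 also: HepG2 cells carrying hPXR luciferase reporter stimulated with rifampicin at 2 µM; 0% is about no effect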
Outline: (§2)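 hPXR-Luc HepG2 cells exposed 24 h at 37 C to compounds with 2 uM rifampicin in antagonist mode; luciferase luminescence measured by ONE-Glo, with CellTiter-Fluor viability read beforehand.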

[15] = Dual reporter qHTS for antagonist of Pregnane X Receptor (hPXR) against the NCATS DSHEA and TCM libraries: Fluorescence Readout (AID 1920061); also: 0% is about no effect
Outline: as §2

[16] = qHTS profiling for inhibitors of Plasmodium falciparum proliferation (AID 504749);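 also: 0% = DMSO vehicle and full inhibition = artemisinin control; nearly all actives have a fitted effect of over 60% in size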; conditions: P. falciparum in erythrocytes, SYBR Green DNA, 72 h, at 28.7 µM (top of the series)
Outline: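 SYBR Green fluorescence of parasite DNA, read after lysis and overnight dark incubation, measured growth over 72 h in erythrocyte culture at 0.3% parasitemia and 2.5% hematocrit. Data normalised to DMSO and 0.29 uM artemisinin, with plate-drift correction.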

[17] = Primary fluorescence-based thiol-reactive (MSTI) qHTS assay for identification of artifact compounds. (AID 1845221); also: nearly all actives have a fitted effect of over 65% in size; also: potency is read from the fitted curve at half-maximal effect;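 as to activity change, negative = thiol reactive: thiol-reactive compounds lower the probe fluorescence signal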
Outline: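 In PBS pH 7.4 with 2% DMSO, each compound met 4 uM MSTI for one hour at ambient temperature, shielded from light, before fluorescence detection.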

[18] = qHTS drug screen for cell cycle checkpoint inhibitors in PARPi-resistant BRCA-mutant ovarian cancer cell lines. (AID 1963452; calls by dose curve); conditions: PEO1/OlaR viability, CellTiter-Glo luminescence, 96 h, stronger effect = lower value
Outline: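 PEO1, PEO4 and PEO1/OlaR ovarian cancer cells, 600 per well, exposed 96 h at 37C to a dilution series. Viability read by CellTiter-Glo luminescence, normalized to DMSO and empty wells; activity summarized as Z-AUC.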

[19] = measured here: PEO1 parental Z-AUC

CC1(C)CC2C(C1)C1(C)CCC13OC3(CO)C2O (centres undefined)
inactive: Potency [1] | Potency [2] | Potency [3] | Potency [4]

CCCCCCCC(=O)O
inactive: Potency [1] | Potency [2] | outcome [5] | outcome [6] | Potency [7] | Potency [8] | outcome [9] | outcome [10] | max response [11] 5.32% | outcome [12] | outcome [13] | outcome [14] | outcome [15] | activity, negative = inhibition ([16]; parasite line A) 5.42% | activity, negative = inhibition ([16]; parasite line B) 9%

COc1cc(CCc2ccccc2)c(C(=O)O)c2c1CC(C(C)(C)O)O2 (centres undefined)
inactive: Potency [1] | Potency [2] | Potency [17] | Potency [3] | Potency [4]

CC(C)(O)CNc1nc(Nc2ccnc(C(F)(F)F)c2)nc(-c2cccc(C(F)(F)F)n2)n1
0.79: Z-AUC ([18]; measured here: PEO4 Z-AUC)
inactive: Potency [1] | Potency [2] | Potency [17] | Potency [3] | Potency [4] | Z-AUC [18] 0.352
0.62: Z-AUC [18, 19]

CC1=C(/C=C/C(C)=C/C=C/C(C)=C/CO)C(C)(C)CCC1
inactive: Potency [1] | outcome [6] | outcome [9] | max response [11] 0.358% | outcome [12] | outcome [14] | outcome [15]
active: Potency [2] 17.8 µM | Potency [7] 14.1 µM

COc1cc([C@@H]2Oc3c(OC)cc(CCCO)cc3[C@@H]2CO[C@@H]2O[C@H](CO)[C@@H](O)[C@H](O)[C@H]2O)ccc1O
inactive: Potency [1] | Potency [2] | Potency [3] | Potency [4]
active: Potency [17] 4.12 µM

C=C1CC[C@H]2[C@@](C)(CCC[C@@]2(C)C(=O)O)[C@@H]1CCC(C)CCO (some centres undefined)
inactive: Potency [1] | Potency [2] | Potency [17] | Potency [3] | Potency [4]

CC(C)(C)NCc1cc(Nc2ccnc3cc(Cl)ccc23)c2c(c1O)CCCC2
inactive: activity, negative = inhibition [1] -7.83% [at 0.4 µM] | activity change, negative = inhibition [2] -7.38% [at 0.409 µM] | activity change, negative = thiol reactive [17] -13.7% [at 0.461 µM] | activity, negative = inhibition [3] 1.02% [at 0.464 µM] | redox activity (% of DA3003) [4] -4.12% [at 0.461 µM]

CCn1c2ccccc2c2cc(CNC)ccc21
inactive: Potency [1] | Potency [2] | Potency [17] | Potency [3] | Potency [4]

NCc1ccc(OCCCc2sc(-c3ccc4c(c3)/C(=N/Nc3nc5ccccc5s3)CCC4)nc2C(=O)O)cc1
1.09: Z-AUC [18, 19]
0.501: Z-AUC ([18]; measured here: PEO4 Z-AUC)
inactive: Potency [1] | Potency [2] | Potency [4] | Z-AUC [18] 1.02

Cn1c(=O)c2nc(/C=C/c3cccc(Cl)c3)n(C)c2n(C)c1=O
inactive: Potency [1] | Potency [2] | Potency [17] | Potency [3] | Potency [4]

CC1(C)CC2C(O)C3=C(CC(C)(O)C2C1)C(=O)OC3O (centres undefined)
inactive: Potency [1] | Potency [2] | Potency [17] | Potency [3] | Potency [4]

COc1ccc(/C=C/C(=O)O[C@@H]2[C@@H](OC(C)=O)[C@@H](OC(C)=O)[C@H](O[C@H]3[C@@H]4C=CO[C@@H](O[C@@H]5O[C@H](CO)[C@@H](O)[C@H](O)[C@H]5O)[C@@H]4[C@@]4(CO)O[C@@H]34)O[C@H]2C)cc1O
inactive: Potency [1] | Potency [2] | Potency [3]

O=S(=O)(NC1CCNCC1)c1cc(S(=O)(=O)c2ccccc2)ccc1C(F)(F)F
inactive: Potency [1] | Potency [2] | Potency [17] | Potency [3] | Potency [4]

CO[C@@H]1CC[C@H](OC[C@]2(COC(=O)c3ccc(C)[nH]3)[C@H](OC(C)=O)CC[C@@]3(C)[C@@H]4CC=C(C)[C@@H](C5=C(O)C(=O)OC5O)[C@]4(C)CC[C@@H]32)O[C@H]1C (some centres undefined)
inactive: Potency [1] | Potency [2] | Potency [3]

CCC(CC)n1ccc2c(C(=O)NCc3c(C)cc(C)[nH]c3=O)cc(C#N)cc21
inactive: Potency [1] | Potency [2] | Potency [17] | Potency [3] | Potency [4]

O=C(c1ccc(C#Cc2cccc(F)c2)cn1)N1CC2CC2C1 (centres undefined)
inactive: Potency [1] | Potency [2] | Potency [17] | Potency [4]

C=C1CC/C=C(/CO)C(=O)C[C@@H]2[C@@H]1CC2(C)C
inactive: Potency [1] | Potency [2] | Potency [17] | Potency [3] | Potency [4]

CC1=C(/C=C/C(C)=C/C=C/C(C)=C/C=C/C=C(C)/C=C/C=C(C)/C=C/C2=C(C)CCCC2(C)C)C(C)(C)CCC1
inactive: Potency [1] | Potency [2] | outcome [5] | outcome [6] | Potency [7] | Potency [8] | outcome [9] | max response [11] -3.35% | outcome [12] | outcome [13] | outcome [14] | outcome [15] | Z-AUC [18] 1.77 | activity, negative = inhibition ([16]; parasite line A) 0.195% | activity, negative = inhibition ([16]; parasite line B) -0.801%
0.804: Z-AUC ([18]; measured here: PEO4 Z-AUC)
1.11: Z-AUC [18, 19]
